Laboratory results: PubChem BioAssay AID602198 (NMMLSC, 2012)
Measured potencies and affinities stand elsewhere. Calls of active or inactive are those of the source. The rule behind the calls is not given here.

Assay: V-ATPase regulators in yeast, concentration series – S. cerevisiae, pHLuorin, cherry pick 2, dose response (AID 602198)
Conditions: pHLuorin vacuolar pH fluorescence; series mostly up to 33.1 µM

outcome, inactive:
CC1(C)CC(=O)C(C(C2=C(O)CC(C)(C)CC2=O)c2cccs2)C(=O)C1 (centres undefined)
O=C(NC1CCCCC1)c1c(O)nc2sccn2c1=O
Cc1ccc2oc(C(=O)N(C)Cc3ccc(C)o3)c(C)c2c1
O=C(c1ccc([N+](=O)[O-])o1)N1CCN(c2nc3c(Cl)cccc3s2)CC1
O=C(O)c1ccc(/C=N/N2CCN(C3c4ccccc4-c4ccccc43)CC2)cc1
COc1ccc2nc(N3CCN(C(=O)c4ccc([N+](=O)[O-])o4)CC3)sc2c1
O=[N+]([O-])c1ccc2c(c1)-c1ccccc1C2=NO
O=C1Oc2ccccc2C(=O)/C1=C/c1ccccc1O
CC1=NOC(=O)/C1=C\c1ccccc1
